This passage reports Potency results from PubChem BioAssay (NCATS).

Structures are written as SMILES. Results filed as inconclusive are left out. Where a call stands in place of a potency, no number is given. Calls of active or inactive are those of the source. The call rests on the fitted dose curve; in most records, active means well fitted inhibition curve with a large enough effect; inconclusive means small, poorly fitted or top-dose-only effect; inactive means flat fitted curve, though single readings scatter.
Potency means the concentration at half of the fitted maximal effect.

A short description of this assay: BET inhibitor-based combinations targeting novel dependencies in MECOM-rearranged (r) AML: AML-194 cell line (AID 2202237; further: nearly all actives have a fitted effect of over 40% in size). The note with it: AML-194 (MECOM-r AML) viability, CellTiter-Glo, 48 h; series mostly up to 46 µM. An outline of the steps: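 Luminescent ATP readout (CellTiter-Glo) after 48 hr drug exposure gives viability. Curves span 11 concentrations and are normalized to DMSO and empty wells. Activity is reported as area under the curve and its Z-transform within each cell line.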
Background: Cellular ATP, detected with luciferase, serves as a proxy for viable cell number.
`Cc1cc(C(C)(C)C)cc(C)c1CC1=NCCN1`: the Potency result is “inactive”.

As to `COc1ccc(CCN(C)CCCC(C#N)(c2ccc(OC)c(OC)c2)C(C)C)cc1OC` (stereo not drawn), the Potency result is “inactive”.

With `Cc1cc(C)c(/C=C2\C(=O)Nc3ccccc32)[nH]1`, the Potency result is “inactive”.

In the case of `Cc1cc(Cl)ccc1OCCCC(=O)NO`, the Potency is 4.17 µM (active).

Take `NCCc1ccc(O)c(O)c1`: the Potency result is “inactive”.

In the case of `Clc1ccc(C(c2ccc(Cl)cc2)n2cc[n+](CC(OCc3ccc(Cl)cc3Cl)c3ccc(Cl)cc3Cl)c2)cc1` (stereo not drawn), the Potency was 26.3 µM (active).

Take `O=C1CCC(N2C(=O)c3ccccc3C2=O)C(=O)N1` (stereo not drawn): the Potency result is “inactive”.

Consider `CN1CCC(=C2c3ccccc3CC(=O)c3sccc32)CC1`, for which the Potency entry is “inactive”.

With `OC(CCN1CCCCC1)(c1ccccc1)C1CC2C=CC1C2` (stereo not drawn), the Potency entry was “inactive”.

In the case of `COc1cc(SC)ccc1C(=O)N1CCC(Cc2ccccc2)CC1`, the Potency entry was “inactive”.

Take `CS(=O)(=O)Nc1ccc([N+](=O)[O-])cc1Oc1ccccc1`: the Potency result is “inactive”.

Consider `Nc1nc2c(ncn2COCCO)c(=O)[nH]1`, for which the Potency result was “inactive”.

As to `O=C(c1ccc(OCCN2CCCCC2)cc1)c1c(-c2ccc(O)cc2)sc2cc(O)ccc12`, the Potency was 20.9 µM (active).

Take `CC1COc2c(N3CCN(C)CC3)c(F)cc3c(=O)c(C(=O)O)cn1c23` (stereo not drawn): the Potency result was “inactive”.

With `CCN1CCCC1CNC(=O)c1cc(S(=O)(=O)CC)c(N)cc1OC` (stereo not drawn), the Potency entry was “inactive”.

In the case of `CCn1cc(C(=O)O)c(=O)c2cc(F)c(N3CCNC(C)C3)c(F)c21` (stereo not drawn), the Potency entry is “inactive”.

Consider `CC(C[N+](C)(C)C)OC(N)=O` (stereo not drawn), for which the Potency entry was “inactive”.

Regarding `CC(C)(Oc1ccc(C2CC2(Cl)Cl)cc1)C(=O)O` (stereo not drawn), the Potency result is “inactive”.

With `CN[C@H](CC(C)C)C(=O)N[C@H]1C(=O)N[C@@H](CC(N)=O)C(=O)N[C@H]2C(=O)N[C@H]3C(=O)N[C@H](C(=O)N[C@H](C(=O)O)c4cc(O)cc(O)c4-c4cc3ccc4O)[C@H](O)c3ccc(c(Cl)c3)Oc3cc2cc(c3O[C@@H]2O[C@H](CO)[C@@H](O)[C@H](O)[C@H]2O[C@H]2C[C@](C)(N)[C@H](O)[C@H](C)O2)Oc2ccc(cc2Cl)[C@H]1O`, the Potency result was “inactive”.

On to `Oc1ccc2ccccc2c1SSc1c(O)ccc2ccccc12`, for which the Potency is 20.9 µM (active).

For `O=C(CCc1ccc(O)cc1)c1c(O)cc(O)cc1O`, the Potency entry is “inactive”.

Turning to `Cc1cnc(C(=O)NCCc2ccc(S(=O)(=O)NC(=O)NC3CCCCC3)cc2)cn1`, the Potency entry was “inactive”.

In the case of `C1COC(NC(C2CC2)C2CC2)=N1`, the Potency result was “inactive”.
